Assay results reported in ChEMBL document CHEMBL3433997, “St. Jude Leishmania screening dataset” (2016).

Tests used:
Type in all cases: functional
[1] = target: Solute carrier family 2, facilitated glucose transporter member 1 (Homo sapiens) (UniProt P11166); assay: ST_JUDE_LEISH: Cytotoxicity at 2uM final concentration against transgenic Leishmania Mexicana promastigotes LmGLUT1 that are glucose transport deficient and complemented with the human glucose transporter GLUT1. Activity is measured by DNA content using SYBR green in vitro
Chain of Solute carrier family 2, facilitated glucose transporter member 1 (Homo sapiens) (P11166 whole entry): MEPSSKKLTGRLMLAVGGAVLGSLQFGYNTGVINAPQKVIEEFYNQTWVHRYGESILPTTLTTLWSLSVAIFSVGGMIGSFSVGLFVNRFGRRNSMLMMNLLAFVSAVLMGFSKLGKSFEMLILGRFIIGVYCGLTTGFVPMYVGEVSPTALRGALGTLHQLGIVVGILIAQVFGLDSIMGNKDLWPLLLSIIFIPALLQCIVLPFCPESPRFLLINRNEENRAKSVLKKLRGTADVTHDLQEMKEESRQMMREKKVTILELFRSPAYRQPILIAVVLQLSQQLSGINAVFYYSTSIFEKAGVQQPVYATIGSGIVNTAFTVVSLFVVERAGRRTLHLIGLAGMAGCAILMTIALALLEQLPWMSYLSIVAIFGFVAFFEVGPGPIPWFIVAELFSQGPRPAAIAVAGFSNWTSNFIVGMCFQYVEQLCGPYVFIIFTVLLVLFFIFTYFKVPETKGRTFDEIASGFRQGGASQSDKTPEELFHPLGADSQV

[2] = target: Hexose transporter 1 (Plasmodium falciparum) (UniProt O97467); assay: ST_JUDE_LEISH: Cytotoxicity at 2uM final concentration against transgenic Leishmania Mexicana promastigotes LmPfHT that are glucose transport deficient and complemented with the Plasmodium falciparum hexose transporter. Activity is measured by DNA content using SYBR green in vitro
[3] = target: Glucose transporter (Leishmania mexicana) (UniProt O61059); assay: ST_JUDE_LEISH: Cytotoxicity at 2uM final concentration against transgenic Leishmania Mexicana promastigotes LmGT2 that are glucose transport deficient and complemented with the L. Mexicana glucose transporter 2. Activity is measured by DNA content using SYBR green in vitro

`Nc1c(Cl)cc(C(O)CNCCCCCCOCCc2ccc(O)cc2)cc1Cl` (stereo not drawn) showed an inhibition [1] of -0.61%, an inhibition [2] of -1.55% and an inhibition [3] of -2.56%.
`CC(C)CNC(=O)c1cncc(-c2ccc(CN3CCC(N4CCCC4)CC3)cc2)c1` was tested, and the inhibition [1] was 1.79%, the inhibition [2] was 1.64% and the inhibition [3] was 2.41%.
With `COc1ccc(CNCCCCCNCc2ccc(Cl)c(Cl)c2)cc1Cl` the inhibition [1] was 3.98%, the inhibition [2] was 3.58% and the inhibition [3] was 1.38%.
In the case of `CC(C)(C)C1CCc2nc(N)nc(N)c2C1` (stereo not drawn), the inhibition [1] is reported as 44.3%, the inhibition [2] is reported as 55.5% and the inhibition [3] is reported as 46.5%.
`CCc1c[nH]c2c(N3CCCS3(=O)=O)cc(C(=O)N[C@@H](Cc3ccccc3)[C@H](O)CNC(C)(C)CCCC(C)C)cc12` showed an inhibition [1] of 1.92%, an inhibition [2] of 2.29% and an inhibition [3] of 0.89%.
`CNC(=O)COC(=O)c1c2c(nc3ccccc13)C(=Cc1ccc3c(c1)OCO3)CCC2` gave an inhibition [1] of 1.88%, an inhibition [2] of -1.19% and an inhibition [3] of 0.04%.
In the case of `CCOc1ccc(-c2nonc2NC(=O)c2ccc(Cl)cc2)cc1OCC`, the inhibition [1] is reported as 4.45%, the inhibition [2] is reported as 4.43% and the inhibition [3] is reported as 4.61%.
Molecule `O=C(NC1CCN(c2ccnc3cc(Cl)ccc23)C1)c1ccc(F)cc1F` (stereo not drawn) has an inhibition [1] of 1.51%, an inhibition [2] of 5.62% and an inhibition [3] of 2.89%.
Molecule `OC(CNc1ccnc(Nc2cccc(Cl)c2)n1)c1ccccc1C(F)(F)F` (stereo not drawn) has an inhibition [1] of 4.32%, an inhibition [2] of 4.32% and an inhibition [3] of -0.94%.
With `Clc1cc(Cl)cc(Nc2ccnc(Nc3cc(Cl)cc(Cl)c3)n2)c1` the inhibition [1] was 4.6%, the inhibition [2] was 2.75% and the inhibition [3] was 2.57%.
For `CSc1ccc2ccccc2c1CNCCCCCCNCc1c(SC)ccc2ccccc12`, the inhibition [1] was 1.24%, the inhibition [2] was 0.13% and the inhibition [3] was 1.41%.
Work on `COc1ccc2nccc(N/N=C/c3ccc([N+](=O)[O-])cc3)c2c1` yielded an inhibition [1] of -1.64%, an inhibition [2] of -1.77% and an inhibition [3] of 3.94%.
For `Oc1ccc(CCNCCCCCCNCCc2ccc(Br)cc2)cc1O`, the inhibition [1] was 3.51%, the inhibition [2] was 2.35% and the inhibition [3] was 0.85%.
Molecule `CC(C)CCNC(=O)[C@@H]1[C@H]2C(=O)N(C3CCCCC3)C(=O)[C@H]2[C@H]2C=C[C@@H]3C(c4ccc(C(C)(C)C)cc4)=NO[C@@H]3N21` has an inhibition [1] of 13.3%, an inhibition [2] of 11.4% and an inhibition [3] of 7.33%.
For `O=C(CCNc1ccnc(NCCc2ccccc2)n1)Nc1ccccc1`, the inhibition [1] was -0.28%, the inhibition [2] was 3.7% and the inhibition [3] was 2.66%.
`Oc1ccc(Nc2nc(N3CCCC3)c3ccccc3n2)cc1` showed an inhibition [1] of 2.69%, an inhibition [2] of 1.64% and an inhibition [3] of -0.61%.
